From PubChem BioAssay (NCI)
This is part of a sample that, as a whole, favours compounds with a hit. Of some 79,000 tested, about 15% had one in any assay. Unmarked numbers belong to inactive results. The source made the active and inactive calls. Rule as the data show it: active = growth inhibition above about 70%; inactive = the rest.

Assays:
[1] = NCI Yeast Anticancer Drug Screen. Data for the rad50 strain (AID 155);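 also: 0% = growth of vehicle-only cultures of the same strain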; conditions: S. cerevisiae rad50 strain growth inhibition, hits give high values
Summary of the method: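 Compounds were tested on a yeast strain with an engineered DNA damage repair alteration; the reported value is growth inhibition normalised to vehicle treatment.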

[2] = NCI Yeast Anticancer Drug Screen. Data for the mec2-1 strain (AID 157); conditions: S. cerevisiae mec2-1 strain, hits give high values
Summary of the method: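 Vehicle-treated cultures served as reference for growth inhibition of compound-exposed mec2-1 yeast.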

[3] = NCI Yeast Anticancer Drug Screen. Data for the sgs1 mgt1 strain (AID 161);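 also: 0% = growth of cultures given vehicle only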; conditions: S. cerevisiae sgs1 mgt1 strain, hits give high values
Summary of the method: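 Mutant yeast exposed to compound; growth scored against vehicle-only wells.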

[4] = NCI Yeast Anticancer Drug Screen. Data for the cln2 rad14 strain (AID 165);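 also: 0% = growth equal to vehicle treated cultures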; conditions: S. cerevisiae cln2 rad14 strain, hits give high values
Summary of the method: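 Each compound was tested on cln2 rad14 yeast. Inhibition of growth was calculated against vehicle-exposed controls.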

[5] = NCI Yeast Anticancer Drug Screen. Data for the bub3 strain (AID 167); conditions: S. cerevisiae bub3 mutant strain, hits give high values
Summary of the method: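 Growth of a checkpoint-deficient yeast mutant is measured after compound exposure. Values represent inhibition relative to vehicle.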

[6] = NCI Yeast Anticancer Drug Screen. Data for the mlh1 rad18 strain (AID 175); conditions: S. cerevisiae mlh1 rad18 strain growth inhibition, hits give high values
Summary of the method: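 Vehicle-treated cultures served as the reference for growth inhibition in a yeast strain carrying DNA damage repair alterations exposed to each compound.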

[7] = at 5.0 µM (retest, dose inferred, filed as 0.5)
[8] = at 50.0 µM (retest, dose inferred, filed as 5.0)

| SMILES | growth inhibition [1, 7] [%] | growth inhibition [1, 8] | growth inhibition ([1]; at 50.0 µM) | growth inhibition [2, 7] [%] | growth inhibition [2, 8] | growth inhibition ([2]; at 50.0 µM) | growth inhibition [3, 7] [%] | growth inhibition [3, 8] | growth inhibition ([3]; at 50.0 µM) | growth inhibition [4, 7] | growth inhibition [4, 8] | growth inhibition ([4]; at 50.0 µM) | growth inhibition [5, 7] [%] | growth inhibition [5, 8] | growth inhibition ([5]; at 50.0 µM) | growth inhibition [6, 7] [%] | growth inhibition [6, 8] | growth inhibition ([6]; at 50.0 µM) |
| --- | --- | --- | --- | --- | --- | --- | --- | --- | --- | --- | --- | --- | --- | --- | --- | --- | --- | --- |
| CCN(CC)CCOc1ccc(-c2cc(-c3ccccc3)nc(N)n2)cc1 | 49 | 98% (active) | 76.5% (active) | 58 | 99% (active) | 79.5% (active) | 44 | 91% (active) | 85.2% (active) | 73% (active) | 93% (active) | 59.3% | 58 | 92% (active) | 81.3% (active) | 55 | 99% (active) | 77.8% (active) |
| CC/C(Cl)=N\OC(=O)Nc1ccc(F)c(Cl)c1 | -8 | 98% (active) | 58.5% | 5 | 96% (active) | 84.4% (active) | 36 | 99% (active) | 83.7% (active) | 31% | 75% (active) | 51% | 5 | 92% (active) | 78.2% (active) | -8 | 94% (active) | 69.3% |
| CC1(C)NC(=O)C(C)(C)NC1=O | 4 | -2% | -12.9% | 1 | 2% | 5.8% | 0 | -1% | -7.4% | 2% | 3% | -19.9% | 4 | -2% | 48% | 3 | 3% | -14.8% |
| COC(=O)c1nc(=S)[nH]c(C(=O)OC)c1C(=O)C(C)(C)C | 6 | 24% | -6.8% | 4 | 18% | -10.4% | 11 | 22% | -21.9% | 5% | 22% | 45.6% | 5 | 26% | -25.2% | 9 | 20% | 4.75% |
| CCCCCCCCCCCCCC(=O)CBr | 11 | 84% (active) | 87.5% (active) | 4 | 85% (active) | 80.1% (active) | 35 | 99% (active) | 84.5% (active) | 2% | 68% | 66.2% | 9 | 98% (active) | 85.8% (active) | 5 | 90% (active) | 81.1% (active) |
| O=[N+]([O-])C1C2C=CC(C2)[C@H]1c1ccc(Cl)cc1Cl (stereo partly drawn) | 28 | 70% (active) | 89.5% (active) | 29 | 85% (active) | 93.2% (active) | 33 | 96% (active) | 92.2% (active) | 15% | 73% (active) | 89% (active) | 52 | 93% (active) | 91.6% (active) | 37 | 89% (active) | 89.2% (active) |
| CCOC(=O)c1cc(NC(=O)c2cc(NC(=O)c3cc(NC(=O)c4c(-c5ccccc5)noc4C)cn3C)cn2C)cn1C | 3 | 56% | 50.3% | -3 | 54% | 56.8% | 2 | 86% (active) | 59.1% | -5% | 29% | 14.8% | -4 | 46% | 36.1% | 0 | 67% | 51.3% |
| CCOC(=O)c1ccc(-c2cccs2)n1C | -14 | 6% | 65.9% | -1 | -6% | 43.8% | -12 | -3% | 61.9% | 28% | 0% | 23.4% | -12 | 1% | 67.8% | -9 | -1% | 43.2% |
| Nc1ncnc2c1ncn2C1OCC(OCc2ccccc2)C(OCc2ccccc2)C1OCc1ccccc1 (stereo not drawn) | 9 | 99% (active) | 98.3% (active) | -25 | 100% (active) | 96% (active) | 13 | 98% (active) | 99.2% (active) | 6% | 98% (active) | 96.8% (active) | 13 | 99% (active) | 97.5% (active) | -4 | 99% (active) | 98.1% (active) |
| C[n+]1c(-c2ccc(/C=N\NC(=O)c3cccc(C(=O)N/N=C/c4ccc(-c5cn6ccccc6[n+]5C)cc4)c3)cc2)cn2ccccc21 | -14 | 99% (active) | 98% (active) | 27 | 99% (active) | 98.5% (active) | 0 | 99% (active) | 98.2% (active) | -4% | 99% (active) | 97.7% (active) | 15 | 99% (active) | 98% (active) | -14 | 99% (active) | 98.5% (active) |
| CN(C)C=Nc1ccc2nonc2c1 | 15 | 24% | 10.2% | -15 | -7% | -3.55% | 12 | 16% | 3.4% | 19% | 23% | 7.8% | 15 | 13% | 4.1% | 8 | 10% | 0.9% |
| CN1C(=O)CCC2[C@@H]3CC=C4C[C@@H](O)CC[C@]4(C)C3CC[C@@]21C (stereo partly drawn) | -3 | 27% | 16.4% | 0 | 11% | 0.3% | 1 | 59% | 69.8% | 10% | 13% | 28.8% | 22 | 66% | 57.7% | -7 | 16% | 70.8% (active) |
| Cc1cc(OC(=O)CCl)ccc1C(C)(C)C | 1 | 12% | 56.4% | 2 | 13% | 40.5% | 0 | 1% | 56.4% | 5% | 5% | 5.5% | 0 | 5% | 30.5% | 2 | 18% | 84.6% (active) |
| Cc1ccc(Cc2n[nH]c(=O)[nH]2)cc1 | 32 | 35% | -28.9% | 18 | 14% | -45.1% | 30 | 33% | -35.7% | 17% | 30% | -2.5% | 26 | 22% | -26.3% | 45 | 52% | -31.6% |
| CC1=C(C)C(=O)C(C(C)(C)CC(=O)n2cc(F)c(=O)[nH]c2=O)=C(C)C1=O | 24 | 87% (active) | 93.5% (active) | 22 | 98% (active) | 97.5% (active) | 56 | 95% (active) | 97.2% (active) | 11% | 46% | 41.6% | 0 | 63% | 1.05% | 18 | 85% (active) | 86.8% (active) |
| O=C(Cc1ccc(C2=NCCN2)cc1[N+](=O)[O-])c1ccc(C2=NCCN2)cc1 | -3 | 73% (active) | 49.2% | -7 | 35% | 89.6% (active) | 0 | 55% | 26.8% | -5% | 16% | 25% | -8 | 71% (active) | 49.3% | -5 | 68% | 68.7% |
| O=C1CCCC1CN1CCOCC1 (stereo not drawn) | 5 | 97% (active) | 75% (active) | -21 | 97% (active) | 75.7% (active) | -32 | 75% (active) | 82% (active) | 6% | 66% | 64.4% | -20 | 96% (active) | 84.5% (active) | -6 | 99% (active) | 83.5% (active) |
| O=C(O)c1c[nH]c2cc(Cl)ccc2c1=O | 4 | -5% | -1.55% | 1 | 5% | -20.9% | -8 | -3% | -22.1% | 2% | 1% | 90.9% (active) | 1 | -2% | -19.8% | -1 | -4% | 12.2% |
| CCCCCN(CCCCC)C(=O)CCl | -2 | 30% | 68.6% | -3 | 15% | 53.5% | -3 | 10% | 69.2% | 8% | 7% | -6.75% | 12 | 58% | 82.5% (active) | -1 | 23% | 85.3% (active) |
| OCCSCc1cc(Cl)cc(Cl)c1O | 7 | 76% (active) | 56% | -12 | 60% | 48.2% | -6 | 90% (active) | 78.7% (active) | -10% | 44% | 44.4% | -6 | 77% (active) | 78% (active) | 0 | 91% (active) | 78.8% (active) |
| O=C(c1ccccc1)c1ccc2c(c1Cl)C(=O)c1ccccc1C2=O | -6 | -1% | 43% | -3 | -7% | 43.8% | 0 | 0% | 63.8% | 14% | -16% | 4% | -8 | -11% | 80.5% (active) | 1 | 0% | 65.2% |
